# Pf growth 48h: inhibits P. falciparum growth in the first generation, 48 h; P. falciparum luciferase growth in erythrocytes, 48 h; 5.9% of 310,000 active; AID 504832; Potency, µM (titrated, usually from 28.7 µM), for the others: top-dose activity change, negative = inhibition, usual class: inhibitors; further: potency means the concentration at half of the fitted maximal effect; on the % scale 0 is the no-effect control and ±100 the full control effect
#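 Growth was read as firefly luciferase luminescence after a 48 h, 37 C, 5% CO2 exposure of compounds to reporter-bearing P. falciparum cultures (0.1% parasitemia, 2% hematocrit final) in Albumax-supplemented RPMI 1640.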
# AMA1-RON2 inh: AMA1-RON2 (P. falciparum) interaction inhibition; AID 720542; Potency, µM (highest dose often 58.2 µM), for the others: at the highest dose activity change, negative = inhibition, most hits filed as inhibitors; 0.2% of 360,000 active; AlphaScreen AMA1-biotinylated RON2 peptide binding;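 further: potency means the concentration at half of the fitted maximal effect; 0% = vehicle wells and -100% = peptide control; nearly all actives have a fitted effect of over 45% in size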
#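 AMA1 (3D7) with his tag at 25 nM final met compounds first, then biotinylated RON2 peptide at 25 nM; detection used donor plus acceptor beads, 10 µg/mL apiece, read by AlphaScreen after 30 min at room temperature.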
# Pf growth 96h: P. falciparum growth inhibition at 96 hour, primary screen for plastid delayed-death inhibitors; P. falciparum luciferase reporter growth, 96 h; Potency, µM (top dose mostly 28.7 µM), for inactives: top-dose activity change, negative = inhibition, hits mostly inhibitors; 6.9% of 320,000 active; AID 504834; further: potency means the concentration at half of the fitted maximal effect; on the % scale 0 is the no-effect control and ±100 the full control effect
#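 Two-generation exposure (96 h) targets delayed-death phenotype. Reporter parasites carrying integrated firefly luciferase, in red cells at 2% hematocrit and 0.05% parasitemia final, kept at 37 C, 5% CO2; luminescence loss indicates inhibition.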
# Shiga inhibitor: Shiga toxin inhibition | Vero cells, Shiga toxin protein synthesis inhibition reporter | inhibition, % at 38.7 µM | 9.2% of 290,000 active; in the data active means inhibition mostly above about 28%, no sharp cut-off; inactive means mostly below about 43%; further: 0% is about no effect
# Cycloheximide cs: counter-screen hit for Shiga toxin inhibitors, cycloheximide; AID 2314; max response, %; cell reporter, cycloheximide protein synthesis inhibition counterscreen; 12% of 300,000 active; in the data active means max response mostly above about 13%, no sharp cut-off; inactive means mostly below about 14%; further: read at 38.3 µM for the half of the compounds with a filed dose; 0% is about no effect
# HCV inhibitor: HCV inhibition; Huh7.5.1 HCVcc-Cre infection, luciferase reporter, 44 h; Potency, µM (doses to about 41.8 µM), for inactives: at the highest dose activity change, negative = inhibition, hits mostly inhibitors; 3.4% of 340,000 active; further: potency means the concentration at half of the fitted maximal effect; on the % scale 0 is the no-effect control and ±100 the full control effect
#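 Infectious HCVcc-Cre (~0.5 moi) was added to cells just after compound, with cells seeded 4 h earlier at 1,000 per well. Luciferase activity after 44 h culture reported infection; substrate was incubated 15 min at room temperature before reading.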
# * = called active by the depositor; ? = inconclusive; . = no result given; + = active, no number; [ ] = another dose, or the depositor's remark. Only some compounds are listed: those with a hit (about 21% of all), similar ones and a draw of the others. Unless noted, the call rests on the fitted dose curve; in most records, active means well fitted curve in the direction sought with a large enough effect; inconclusive means small, poorly fitted or top-dose-only effect, or another doubt; inactive means no such curve, though single readings can be large; an effect the other way counts as inactive or inconclusive.
SMILES,Pf growth 48h,AMA1-RON2 inh,Pf growth 96h,Shiga inhibitor,Cycloheximide cs,HCV inhibitor
COc1ccc(-c2cc(C(=O)NN)[nH]n2)cc1OC,7%,62%,6%,12,8,-8%
O=C(/C=C/c1ccco1)c1ccccc1O,26%,?,-6%,59*,33*,-11%
Cc1nn(C(C)C(=O)NCc2ccco2)c(C)c1[N+](=O)[O-] (stereo not given),-5%,-3%,-7%,-17,-2,10%
COc1ccc(-c2nc(CC(=O)Nc3cccc(S(=O)(=O)NC4=NCCC4)c3)cs2)cc1,-13%,0%,?,.,.,12%
S=C(Nc1ccc(Br)cc1Cl)N1CCN(c2ccccn2)CC1,14%,15%,?,-6,-2,12%
CCOc1ccccc1C1NC(=O)CCC1[N+](=O)[O-] (stereo not given),23%,-5%,53%,-13,-1,18%
O=C(NCCc1ccccc1)c1ccccc1[N+](=O)[O-],43%,10%,?,44*,22*,-1%
CC(=O)Nc1nnc(-c2ccc3c(c2)CCCC3)o1,.,94%,?,65*,46*,10%
Cc1ccccc1C(=O)Nc1ccc(S(=O)(=O)N2CCOCC2)cc1,-16%,-2%,15%,-3,-1,?
CN(C)C(CNC(=S)Nc1ccc(F)cc1)c1cccnc1 (stereo not given),23%,-3%,50%,-4,-6,10%
CC(=O)c1cccc(-n2c(CCC(=O)O)ccc2-c2cccs2)c1,?,-8%,?,52,26*,-15%
O=C(CSc1ncn(-c2ccccc2)n1)c1cccs1,107%,-15%,.,88*,64*,-17%
CCc1cc(C)cc(OCCNC(=O)c2ncn[nH]2)c1,-26%,21%,-4%,-3,-3,-28%
Cc1ccc([N+](=O)[O-])cc1N=C(c1cccc([N+](=O)[O-])c1)N1CCOCC1,?,-31%,?,-13,8,0%
Cc1cc(NC(=O)CN2C(=O)NC(c3ccccc3)(c3ccc(C)c(C)c3)C2=O)no1 (stereo not given),?,-1%,4.1µM*,.,.,?
CC1=NN(c2ccccc2)C(c2ccco2)C1 (stereo not given),.,0%,.,.,.,-6%
BrC(/C=N/Nc1nc(N2CCOCC2)nc(N2CCOCC2)n1)=C/c1ccccc1,12µM*,0%,0%,-8,1,-17%
CC(=Nc1ccc(C)c(C)c1)C1=C(O)CSC1=O,.,-5%,-28%,45,23*,0%
CC(C)N1CCN(c2ccc(C(=O)c3c(-c4ccc(O)cc4)sc4cc(O)ccc34)cc2)CC1,.,.,.,8,6,.
COc1ccc(N2CCN(c3ncnc4scc(-c5ccccc5)c34)CC2)cc1,9.3µM*,?,?,-5,-6,?
Cc1nc2cc(NC(=O)NCCC3=CCCCC3)ccc2o1,87%,-44%,-14%,57*,19*,-3%
COC(=O)C1[C@@H](OC)C(OC(=O)COc2ccc(OC)cc2)C[C@@H]2CN3CCc4c([nH]c5cc(OC)ccc45)[C@H]3C[C@H]12 (stereo not given in full),8.5µM*,.,6.7µM*,.,.,.
CCOc1ccc(-c2cc(C(=O)NN)[nH]n2)cc1,12%,66%,?,44*,43*,4%
CC(=O)c1cc(F)c(N2CCN(C(=O)COc3ccccc3F)CC2)cc1C,15µM*,10%,467%,16,-2,?
COc1ccc(-c2noc(C3CCCN(C(=O)c4ccc(F)cc4)C3)n2)cc1 (stereo not given),-10%,-10%,94%,71,26*,?
SMILES,Pf growth 48h,AMA1-RON2 inh,Pf growth 96h,Shiga inhibitor,Cycloheximide cs,HCV inhibitor
COc1ccc2c(c1)[C@H]1[C@H](CO2)[C@H](c2ccccc2)[C@]2(C)C(=O)Nc3ccc(C)cc3C(=O)N12,.,-4%,.,.,.,11µM*
O=C(O)C1CCC(Cn2c(SCc3cc(=O)n4cc(Cl)ccc4n3)nc3ccsc3c2=O)CC1 (stereo not given),-13%,-1%,-26%,-19,-5,14%
COC(=O)N/N=C/c1cc(N=Nc2ccccc2Cl)ccc1O,?,27%,7.4µM*,22,15,?
C[C@H](CO)N1C[C@H](C)[C@@H](CN(C)Cc2ccc(Cl)c(Cl)c2)OCc2cnnn2CCCC1=O,.,0%,.,.,.,.
CN1CCN(C(=O)c2cc(-c3ccccc3)on2)CC1,127%,-9%,.,109*,38*,5%
CCN(C[C@H]1N[C@@](Cc2ccccc2)(C(=O)OC)[C@H]2C(=O)N(C)C(=O)[C@@H]12)S(=O)(=O)c1ccc(C(F)(F)F)cc1,.,2%,.,.,.,?
Cc1ccccc1OCCn1cc(C(=O)O)c2ccccc21,-19%,16%,-2%,45,2,-8%
CCOc1ccc(-n2c(C)cc(/C=C3/C(=N)N4C(=NC3=O)SN=C4S(C)(=O)=O)c2C)cc1,?,-10%,8.3µM*,21,-1,-4%
CCC(C)NCCCOc1cc(Cl)ccc1Cl (stereo not given),.,-6%,19%,-8,2,-21%
Cc1noc(C)c1C(=O)N1CCC1(C)C(=O)NS(=O)(=O)c1ccc(F)cc1F (stereo not given),.,3%,.,.,.,.
CCOc1ccc(NC(=S)NCc2cccnc2)cc1,46%,0%,6%,5,7,8%
Cc1ccc2nc(NC(=O)/C=C/c3ccc4c(c3)OCO4)sc2c1,-11%,10%,-18%,10,3,-3%
Cc1ccc(COc2ccc3oc(-c4ccccc4)c(C(=O)O)c3c2)cc1,.,.,.,14,0,.
CC(O)CCc1ccc(O)cc1 (stereo not given),3%,-2%,4%,-7,-1,-8%
Cc1ccc(C(=O)c2oc3ccccc3c2NC(=O)c2cc(-c3ccccc3O)n[nH]2)cc1,1.5µM*,11%[2.32 µM],0.59µM*,5,-3,5%
O=C(Nc1ccc(N2CCOCC2)c(S(=O)(=O)Nc2ccccc2Cl)c1)c1ccccc1,10µM*,-5%,?,.,.,?
CN(C)c1ccc(CN(C(=O)C2COc3ccccc3O2)C2CCS(=O)(=O)C2)cc1 (stereo not given),?,-4%,5.2µM*,-5,4,.
CCCSc1nc(N2CCOCC2)c2c(c1C#N)CCCC2,-26%,3%,3%,-7,-4,11µM*
O=C(NCCCN1CCOCC1)C(Sc1ccccc1)c1ccccc1 (stereo not given),-10%,3%,7.4µM*,-2,1,7%
CCCCOCCCNC(=O)c1ccc([N+](=O)[O-])c(C)c1,-8%,-2%,15%,1,1,-7%
